Laboratory results from PubChem BioAssay (NCATS).
Inconclusive results are not listed. Activity calls are given as the source filed them. Unless noted, the call rests on the fitted dose curve; in most records, active means well fitted curve in the direction sought with a large enough effect; inconclusive means small, poorly fitted or top-dose-only effect, or another doubt; inactive means no such curve, though single readings can be large; an effect the other way counts as inactive or inconclusive.

Legend:
[1] = NCATS anti-infectives library activity on the primary C. elegans qHTS viability assay (AID 1745855; calls by dose curve; further: potency means the concentration at half of the fitted maximal effect)
Summary of the method: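 GFP read-out by 488 nm laser cytometry at day 0, 3 and 7, gated on object perimeter, area and peak intensity, scored viability of PE254-GFP-FLuc worms exposed to compound in S medium with bacterial capsules at 21 °C.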

[2] = target: Glutathione peroxidase 1 (Homo sapiens) (UniProt P07203); assay: Primary qHTS Assay for Inhibitors of Recombinant Selenoprotein Glutathione Peroxidase 1 (GPX1) (AID 1845191); further: nearly all actives have a fitted effect of over 65% in size
Summary of the method: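 GPX1 10 nM, GR 100 nM, GSH 1 mM, NADPH 0.5 mM, CHP 0.5 mM (final). 30-min cpd preincubation, RT. Ex340/Em450 read t=0, t=15 min.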

[3] = target: Phospholipid hydroperoxide glutathione peroxidase GPX4 (Homo sapiens) (UniProt P36969); assay: Primary qHTS Assay for Inhibitors of Recombinant Selenoprotein Glutathione Peroxidase 4 (GPX4) (AID 1845192); further: on the % scale 0 is the no-effect control and ±100 the full control effect; nearly all actives have a fitted effect of over 65% in size
Chain of Phospholipid hydroperoxide glutathione peroxidase GPX4 (Homo sapiens) (P36969 whole entry, looked up): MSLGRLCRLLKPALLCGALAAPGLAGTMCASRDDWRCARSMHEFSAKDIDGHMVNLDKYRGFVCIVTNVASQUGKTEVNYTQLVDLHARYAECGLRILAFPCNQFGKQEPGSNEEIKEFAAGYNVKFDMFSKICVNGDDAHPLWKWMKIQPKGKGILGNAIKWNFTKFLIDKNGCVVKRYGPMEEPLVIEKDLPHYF
Summary of the method: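 qHTS, GR-coupled: GPX4 200 nM + cpd 30 min RT → GSH 1 mM, NADPH 0.5 mM, GR 100 nM → CHP 0.5 mM start; fluor 340/450 at t0 and t15 min; no-enzyme wells as control.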

[4] = target: Lysosomal acid glucosylceramidase (Homo sapiens) (UniProt P04062); assay: Glucocerebrosidase-p2 (AID 348; in the data active means potency below about 10 µM; further: potency means the concentration at half of the fitted maximal effect); conditions: purified GBA, blue fluorogenic substrate, 40 min
Chain of Lysosomal acid glucosylceramidase (Homo sapiens) (P04062 whole entry, looked up): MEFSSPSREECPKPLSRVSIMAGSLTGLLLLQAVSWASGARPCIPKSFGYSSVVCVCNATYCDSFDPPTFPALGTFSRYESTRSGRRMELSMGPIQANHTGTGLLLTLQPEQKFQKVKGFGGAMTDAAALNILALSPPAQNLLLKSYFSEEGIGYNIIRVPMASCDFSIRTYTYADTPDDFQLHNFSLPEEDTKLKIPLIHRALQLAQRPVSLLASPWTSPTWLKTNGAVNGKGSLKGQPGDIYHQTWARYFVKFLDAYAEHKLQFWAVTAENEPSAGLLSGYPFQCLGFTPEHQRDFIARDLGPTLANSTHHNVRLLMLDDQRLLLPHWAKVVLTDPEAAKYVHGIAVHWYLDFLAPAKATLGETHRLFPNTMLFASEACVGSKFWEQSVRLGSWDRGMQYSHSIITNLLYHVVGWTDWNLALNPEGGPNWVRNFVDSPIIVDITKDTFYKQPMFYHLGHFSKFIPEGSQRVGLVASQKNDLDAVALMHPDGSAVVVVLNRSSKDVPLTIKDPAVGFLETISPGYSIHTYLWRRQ
Summary of the method: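 Normal human glucocerebrosidase (0.2 nM) with blue fluorogenic substrate (80 uM final) in citrate/phosphate pH 5.9 with 10mM sodium taurocholate, 0.01% tween-20; 40 min RT, NaOH/glycine stop; fluorescence Ex 365/Em 440; AC50 from a titration from 0.6 nM upwards.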

[5] = AP1 Signaling Pathway (AID 357; active means well fitted curve in either direction with a large enough effect, not every such curve was filed as active;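 further: ME-180 reporter cells stimulated with EGF at its EC50 level; on the % scale 0 is the no-effect control and ±100 the full control effect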); conditions: ME-180 AP-1-bla reporter, EGF-induced, beta-lactamase ratio, 5 h; at 7.69 µM (top of the series) unless noted
Summary of the method: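 Cells are seeded overnight, exposed to compound titrations and an EC50 level of EGF for 5 hours at 37 °C, then loaded with CCF4 dye for 2.5 hours. Beta-lactamase activity under the AP-1 element is read as a blue/green ratio.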

[6] = target: Cytochrome P450 1A2 (Homo sapiens) (UniProt P05177); assay: p450-cyp1a2 (AID 410; calls by dose curve; further: potency means the concentration at half of the fitted maximal effect)
Chain of Cytochrome P450 1A2 (Homo sapiens) (P05177 whole entry, looked up): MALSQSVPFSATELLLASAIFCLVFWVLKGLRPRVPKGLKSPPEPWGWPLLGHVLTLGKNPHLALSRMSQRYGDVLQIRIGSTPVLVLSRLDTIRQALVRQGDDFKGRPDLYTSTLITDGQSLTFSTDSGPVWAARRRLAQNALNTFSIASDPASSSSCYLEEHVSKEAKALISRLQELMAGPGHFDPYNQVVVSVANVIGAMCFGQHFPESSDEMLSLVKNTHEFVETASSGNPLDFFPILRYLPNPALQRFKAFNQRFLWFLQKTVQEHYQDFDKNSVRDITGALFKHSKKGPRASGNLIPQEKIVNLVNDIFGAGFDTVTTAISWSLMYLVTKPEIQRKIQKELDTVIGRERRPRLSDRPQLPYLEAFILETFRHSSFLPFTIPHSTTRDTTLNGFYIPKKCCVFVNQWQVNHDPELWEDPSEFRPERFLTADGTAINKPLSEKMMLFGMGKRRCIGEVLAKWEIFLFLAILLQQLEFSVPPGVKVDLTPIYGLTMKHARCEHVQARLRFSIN
Summary of the method: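 Luminescent demethylation readout: Luciferin-ME (100uM, equal to Km) turned over by 20nM CYP1A2 for 60 min at room temperature after NADPH regeneration addition, following 10 min compound preincubation. Normalization used 57 uM furafylline as full inhibition.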

[7] = NFAT Signaling Pathway (AID 444; active means well fitted curve in either direction with a large enough effect, not every such curve was filed as active;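 further: carbachol stimulus at about its EC50 of 1 µM final; on the % scale 0 is the no-effect control and ±100 the full control effect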); conditions: Jurkat NFAT-bla M1, carbachol, beta-lactamase ratio, 5 h; at 7.69 µM (top of the series) unless noted
Summary of the method: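 Jurkat cells carrying an NFAT-driven β-lactamase reporter and co-transfected muscarinic M1 receptor were treated with compound plus carbachol (1 uM final, an EC50 level) for 5 h at 37 °C. CCF4 loading followed for 1 h at RT; 460/530 nm ratio gave %activity.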

[8] = Stat Signaling Pathway (AID 446; active means well fitted curve in either direction with a large enough effect, not every such curve was filed as active;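 further: ME-180 cervical cancer cells given 40 pM IL-6 alongside compound; SIE-controlled beta-lactamase reporter measured as 460/530 nm FRET emission ratio; on the % scale 0 is the no-effect control and ±100 the full control effect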)
Summary of the method: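 Normalization used AC90 stimulation (300 pM IL-6) and AC90 inhibition (125 nM pan-JAK inhibitor at 40 pM IL-6). The underlying signal is SIE-driven beta-lactamase in ME-180 cells after 5 h IL-6 exposure with compound.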

[9] = target: Glucocorticoid receptor (Homo sapiens) (UniProt P04150); assay: GR-GFP Redistribution (AID 450;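 active means compounds whose dose series gives a full or clear partial fitted curve of increased nuclear translocation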; further: potency means the concentration at half of the fitted maximal effect); conditions: U2OS GR-GFP nuclear translocation, laser cytometry, 2 h
Chain of Glucocorticoid receptor (Homo sapiens) (P04150 whole entry, looked up, the tested form may be a part): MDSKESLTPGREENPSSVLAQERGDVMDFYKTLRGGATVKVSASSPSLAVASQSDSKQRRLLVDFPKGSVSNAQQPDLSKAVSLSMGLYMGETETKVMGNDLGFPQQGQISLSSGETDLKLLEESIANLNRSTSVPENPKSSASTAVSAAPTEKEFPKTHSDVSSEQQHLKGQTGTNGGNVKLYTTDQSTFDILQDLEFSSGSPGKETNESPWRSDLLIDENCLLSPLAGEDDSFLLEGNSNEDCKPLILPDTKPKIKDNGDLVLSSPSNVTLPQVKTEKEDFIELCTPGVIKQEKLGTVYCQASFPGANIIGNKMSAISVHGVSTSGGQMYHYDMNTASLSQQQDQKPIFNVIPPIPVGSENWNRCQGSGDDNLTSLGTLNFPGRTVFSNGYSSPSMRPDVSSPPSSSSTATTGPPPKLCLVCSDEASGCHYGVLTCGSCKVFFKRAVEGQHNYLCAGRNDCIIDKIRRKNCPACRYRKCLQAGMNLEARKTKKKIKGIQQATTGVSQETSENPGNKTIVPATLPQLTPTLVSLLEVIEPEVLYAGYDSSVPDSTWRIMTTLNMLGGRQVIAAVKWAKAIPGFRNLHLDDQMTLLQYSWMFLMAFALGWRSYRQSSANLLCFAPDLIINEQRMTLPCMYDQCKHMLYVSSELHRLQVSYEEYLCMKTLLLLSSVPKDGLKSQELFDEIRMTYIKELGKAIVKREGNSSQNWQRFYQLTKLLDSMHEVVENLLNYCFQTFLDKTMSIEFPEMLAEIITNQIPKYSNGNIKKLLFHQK

[10] = target: Glucocorticoid receptor (Homo sapiens) (UniProt P04150); assay: GR-EFC Redistribution (AID 451; calls by dose curve; further: potency means the concentration at half of the fitted maximal effect); conditions: CHO-K1 GR-EFC translocation, beta-gal luminescence, 2 h
Summary of the method: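 CHO-K1 cells stably expressing nuclear-localized β-gal enzyme acceptor and GR fused C-terminally to the enzyme donor fragment; ligand-driven nuclear translocation restores β-gal by complementation. Compounds titrated up to 46 uM final, 2 h at 37 °C; luminescence read.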

[11] = target: Mitogen-activated protein kinase 10 (Mus musculus) (UniProt Q61831); assay: JNK3 AlphaScreen Assay (AID 530; active means well fitted curve in either direction with a large enough effect, not every such curve was filed as active;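 further: kinase came from lysate of stimulated human HepG2 cells; signal reports phosphorylation of biotinylated GST-cJun 1-79 at Ser73 with 10 µM ATP; on the % scale 0 is the no-effect control and ±100 the full control effect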)
Summary of the method: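 Phosphorylation of biotinylated GST-cJun(1-79) at Ser73 is measured by AlphaScreen proximity luminescence. Enzyme is JNK3 in HepG2 lysates activated with interleukin-1beta and tumor necrosis factor alpha; ATP is 10 uM final.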

[12] = target: 3',5'-cyclic-AMP phosphodiesterase 4B (Homo sapiens) (UniProt Q07343); assay: qHTS Assay for Inhibitors of PDE-IV (AID 607; active means well fitted activation curve with a large enough effect in the main read-out, with a control signal flat, not every such curve was filed as active; further: % of control where 0% means no effect)
Chain of 3',5'-cyclic-AMP phosphodiesterase 4B (Homo sapiens) (Q07343 whole entry, looked up): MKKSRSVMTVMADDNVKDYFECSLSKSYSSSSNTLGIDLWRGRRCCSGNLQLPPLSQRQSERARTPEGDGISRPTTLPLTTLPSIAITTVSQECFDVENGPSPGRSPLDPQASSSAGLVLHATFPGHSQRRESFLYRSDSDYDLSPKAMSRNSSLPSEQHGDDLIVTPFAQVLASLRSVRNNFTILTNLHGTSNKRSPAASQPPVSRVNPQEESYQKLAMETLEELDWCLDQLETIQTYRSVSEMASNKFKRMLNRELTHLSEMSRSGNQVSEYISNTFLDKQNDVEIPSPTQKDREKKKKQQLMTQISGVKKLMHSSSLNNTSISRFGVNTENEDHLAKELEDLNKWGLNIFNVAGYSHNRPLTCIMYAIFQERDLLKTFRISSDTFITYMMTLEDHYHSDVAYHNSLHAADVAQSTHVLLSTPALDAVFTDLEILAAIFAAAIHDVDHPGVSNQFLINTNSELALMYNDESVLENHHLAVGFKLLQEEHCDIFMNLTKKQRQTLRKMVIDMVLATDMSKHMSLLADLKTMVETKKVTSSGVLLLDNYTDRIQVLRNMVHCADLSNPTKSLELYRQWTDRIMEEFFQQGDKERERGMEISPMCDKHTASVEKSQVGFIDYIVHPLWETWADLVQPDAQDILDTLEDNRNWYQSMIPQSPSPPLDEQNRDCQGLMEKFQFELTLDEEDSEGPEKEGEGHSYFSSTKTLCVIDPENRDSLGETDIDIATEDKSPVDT
Summary of the method: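 HEK293 ACTOne cells with CNG channel (1000/well), endogenous PDE4; membrane potential dye, compounds up to 22.9 uM final. Fluorescence Ex 535/Em 590; RO 20-1724 (100 uM final) as reference.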

[13] = target: Dual specificity protein kinase CLK4 (Homo sapiens) (UniProt Q9HAZ1); assay: qHTS Assay for Inhibitors of CDC-like Kinase 4 (Kinase-Glo Assay) (AID 1770); further: on the % scale 0 is the no-effect control and ±100 the full control effect; nearly all actives have a fitted effect of over 65% in size
Chain of Dual specificity protein kinase CLK4 (Homo sapiens) (Q9HAZ1 whole entry, looked up): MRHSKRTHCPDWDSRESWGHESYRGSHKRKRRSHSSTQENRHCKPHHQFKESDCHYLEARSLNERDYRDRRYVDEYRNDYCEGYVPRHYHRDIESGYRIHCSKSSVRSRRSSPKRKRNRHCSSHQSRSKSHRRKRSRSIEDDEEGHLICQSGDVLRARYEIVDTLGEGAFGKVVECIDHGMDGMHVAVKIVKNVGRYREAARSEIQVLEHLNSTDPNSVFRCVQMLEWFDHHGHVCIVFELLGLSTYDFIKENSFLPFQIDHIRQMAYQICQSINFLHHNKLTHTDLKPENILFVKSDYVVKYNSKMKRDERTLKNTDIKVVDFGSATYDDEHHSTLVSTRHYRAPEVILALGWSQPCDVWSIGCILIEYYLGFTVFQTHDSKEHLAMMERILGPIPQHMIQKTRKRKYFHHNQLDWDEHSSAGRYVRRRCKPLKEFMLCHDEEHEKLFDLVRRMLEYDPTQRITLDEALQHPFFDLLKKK
Summary of the method: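 Recombinant human Clk4 (25 nM) phosphorylated RS repeat peptide (100 uM) with 1 uM ATP in Tris pH 7.5/MgCl2/EGTA/DTT/Triton buffer for 4.5 h at room temperature. Residual ATP was quantified by Kinase-Glo luciferase luminescence.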

[14] = target: Dual specificity protein kinase CLK4 (Homo sapiens) (UniProt Q9HAZ1); assay: qHTS Assay for Inhibitors of CDC-like Kinase 4 (ADP-Glo Assay) (AID 1771); further: on the % scale 0 is the no-effect control and ±100 the full control effect; nearly all actives have a fitted effect of over 70% in size
Summary of the method: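 ADP production was read by ADP-Glo luminescence after residual ATP depletion, following 1 h room-temperature reaction of 25 nM Clk4, 1 uM ATP and 100 uM RS peptide with MgCl2, EGTA, DTT and Triton X-100.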

[15] = target: Dual specificity protein kinase CLK4 (Homo sapiens) (UniProt Q9HAZ1); assay: qHTS Assay for Inhibitors of CDC-like Kinase 4 (ADP-FP Assay) (AID 1795); further: on the % scale 0 is the no-effect control and ±100 the full control effect; nearly all actives have a fitted effect of over 60% in size
Summary of the method: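 Recombinant human Clk4 (6.25 nM) phosphorylated RS repeat peptide (100 uM) with 1 uM ATP in Tris pH 7.5/MgCl2/EGTA/DTT/Triton buffer for one hour. ADP was quantified by Transcreener competitive fluorescence polarization against an ADP calibration curve.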

[16] = target: Ubiquitin carboxyl-terminal hydrolase 1 (Homo sapiens) (UniProt O94782); assay: Inhibitors of USP1/UAF1: Pilot qHTS (AID 504865);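 further: rhodamine fluorescence freed from ubiquitin-rhodamine substrate followed over time; top concentration of the series differs between compounds; on the % scale 0 is the no-effect control and ±100 the full control effect; nearly all actives have a fitted effect of over 35% in size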
Chain of Ubiquitin carboxyl-terminal hydrolase 1 (Homo sapiens) (O94782 whole entry, looked up): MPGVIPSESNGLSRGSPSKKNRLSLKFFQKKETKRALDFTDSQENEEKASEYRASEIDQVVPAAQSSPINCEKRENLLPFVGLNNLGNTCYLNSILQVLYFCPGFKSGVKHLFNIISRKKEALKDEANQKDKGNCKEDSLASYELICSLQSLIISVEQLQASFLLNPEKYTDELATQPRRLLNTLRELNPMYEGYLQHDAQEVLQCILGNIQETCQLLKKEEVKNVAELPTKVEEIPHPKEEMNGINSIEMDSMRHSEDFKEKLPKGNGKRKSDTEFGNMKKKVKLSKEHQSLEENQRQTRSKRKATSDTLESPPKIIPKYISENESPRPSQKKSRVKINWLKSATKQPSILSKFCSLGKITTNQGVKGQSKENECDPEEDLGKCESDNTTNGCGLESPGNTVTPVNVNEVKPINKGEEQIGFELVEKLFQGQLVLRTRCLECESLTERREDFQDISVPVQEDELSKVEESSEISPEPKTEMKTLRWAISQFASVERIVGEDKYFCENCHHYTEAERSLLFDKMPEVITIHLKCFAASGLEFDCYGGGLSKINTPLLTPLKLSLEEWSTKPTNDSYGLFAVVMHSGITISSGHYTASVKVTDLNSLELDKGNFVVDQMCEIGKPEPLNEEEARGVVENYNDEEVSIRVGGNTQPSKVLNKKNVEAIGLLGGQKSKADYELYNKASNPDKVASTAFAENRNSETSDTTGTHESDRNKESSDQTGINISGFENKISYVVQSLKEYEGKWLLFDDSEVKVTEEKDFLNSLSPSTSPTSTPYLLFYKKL
Summary of the method: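 USP1/UAF1 complex (1nM) preincubated with compound 15 min at room temperature, then Ub-Rho substrate (150nM final) added. Fluorescence read kinetically at 480/540 nm, 6 reads every 60 seconds. Buffer: 50mM HEPES pH 7.8, 0.5mM EDTA, 0.1 mg/ml BSA, 1mM TCEP, 0.01% Tween-20.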

[17] = target: Cytochrome P450 2C9 (Homo sapiens) (UniProt P11712); assay: qHTS Assay for Inhibitors and Substrates of Cytochrome P450 2C9 (AID 883); further: on the % scale 0 is the no-effect control and ±100 the full control effect; nearly all actives have a fitted effect of over 60% in size
Chain of Cytochrome P450 2C9 (Homo sapiens) (P11712 whole entry, looked up): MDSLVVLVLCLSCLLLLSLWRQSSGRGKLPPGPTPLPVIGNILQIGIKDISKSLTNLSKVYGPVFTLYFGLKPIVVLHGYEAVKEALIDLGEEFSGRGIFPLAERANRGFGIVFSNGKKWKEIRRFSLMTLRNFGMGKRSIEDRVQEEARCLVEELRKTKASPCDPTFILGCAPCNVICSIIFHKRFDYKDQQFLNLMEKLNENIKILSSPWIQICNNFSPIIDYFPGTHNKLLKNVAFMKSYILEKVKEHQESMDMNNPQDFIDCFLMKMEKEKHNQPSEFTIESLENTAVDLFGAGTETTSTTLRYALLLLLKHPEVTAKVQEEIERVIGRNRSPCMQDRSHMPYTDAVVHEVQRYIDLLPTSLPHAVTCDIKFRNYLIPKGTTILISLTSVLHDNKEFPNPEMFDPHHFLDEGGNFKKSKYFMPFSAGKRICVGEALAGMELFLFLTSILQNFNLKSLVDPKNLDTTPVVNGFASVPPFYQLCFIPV
Summary of the method: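 A luminogenic readout tracked human CYP2C9 (10nM) converting deoxyluciferin (100uM, at KM) in 25mM KPO4 during 60 min at 37C with regenerated NADPH. Values normalized to 57uM sulphaphenazole as complete inhibition.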

[18] = qHTS Assay for Identification of Small Molecule Agonists for Hypoxia Response Element Signaling Pathway (AID 914; active means well fitted activation curve with a large enough effect in the signal ratio, with a control signal flat, not every such curve was filed as active; the % refers to the signal ratio; further: % of control where 0% means no effect); conditions: ME-180 HRE-bla reporter, beta-lactamase ratio, CoCl2, 17 h; activation: hits give high values
Summary of the method: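 ME-180 cells carrying an HRE-driven beta-lactamase reporter were treated with compounds in a titration series plus an EC50 level of CoCl2 for 17 h at 37 degrees Celsius; CCF4 readout as the 460nm/530nm ratio gave AC50 values.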

[19] = target: Cytochrome P450 3A4 (Homo sapiens) (UniProt P08684); assay: qHTS Assay for Inhibitors and Substrates of Cytochrome P450 3A4 (AID 884); further: potency means the concentration at half of the fitted maximal effect; nearly all actives have a fitted effect of over 50% in size
Chain of Cytochrome P450 3A4 (Homo sapiens) (P08684 whole entry, looked up): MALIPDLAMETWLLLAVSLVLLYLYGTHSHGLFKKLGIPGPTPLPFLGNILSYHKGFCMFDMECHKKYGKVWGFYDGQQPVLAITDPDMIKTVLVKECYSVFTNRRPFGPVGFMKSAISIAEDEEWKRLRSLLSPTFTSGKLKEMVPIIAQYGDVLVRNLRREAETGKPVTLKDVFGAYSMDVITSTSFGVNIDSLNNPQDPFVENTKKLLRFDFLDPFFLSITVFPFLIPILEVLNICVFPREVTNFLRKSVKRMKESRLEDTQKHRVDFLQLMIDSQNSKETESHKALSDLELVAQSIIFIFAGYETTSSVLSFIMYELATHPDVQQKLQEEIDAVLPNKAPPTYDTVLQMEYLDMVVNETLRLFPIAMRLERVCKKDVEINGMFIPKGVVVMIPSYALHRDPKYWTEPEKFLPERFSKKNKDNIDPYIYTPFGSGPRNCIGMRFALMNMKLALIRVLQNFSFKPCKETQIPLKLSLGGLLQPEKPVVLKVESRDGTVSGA
Summary of the method: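 Luminescent readout of luciferin produced by CYP3A4 (20 nM) dealkylation of Luciferin-PPXE, 25 uM (its KM). NADPH-driven reaction ran 60 min at RT after 10 min compound preincubation; data scaled to 57 uM ketoconazole as 100% inhibition.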

[20] = target: Cytochrome P450 3A4 (Homo sapiens) (UniProt P08684); assay: qHTS Assay for Activators of Cytochrome P450 3A4 (AID 885); further: nearly all actives have a fitted effect of over 65% in size
Summary of the method: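 Human CYP3A4 dealkylates Luciferin-PPXE to luciferin, which luciferase detection converts to light. Substrate was at its KM (25uM), buffer 200mM KPO4, reaction 60 min at RT.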

[21] = target: Cytochrome P450 2D6 (Homo sapiens) (UniProt P10635); assay: qHTS Assay for Inhibitors and Substrates of Cytochrome P450 2D6 (AID 891); further: potency means the concentration at half of the fitted maximal effect; nearly all actives have a fitted effect of over 60% in size
Summary of the method: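 Luminescent read-out of luciferin formed by 5 nM human CYP2D6 demethylating 30 uM Luciferin-ME EGE (Km level) over 60 min at room temperature after NADPH regeneration addition. Data normalized to full inhibition by 1.43 uM quinidine.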

[22] = target: Cytochrome P450 2C19 (Homo sapiens) (UniProt P33261); assay: qHTS Assay for Inhibitors and Substrates of Cytochrome P450 2C19 (AID 899); further: potency means the concentration at half of the fitted maximal effect; nearly all actives have a fitted effect of over 60% in size
Summary of the method: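 NADPH-dependent conversion of Luciferin-H EGE (10uM, at KM) by 5nM enzyme in 50mM KPO4, 60 min at 37C following 10 min compound preincubation. Stopped with luciferin detection buffer; luminescence read after 20 min.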

CC(C)C[C@H](NC(=O)CNC(=O)c1cc(Cl)ccc1Cl)B1OC(=O)C(CC(=O)O)(CC(=O)O)O1
inactive: Potency [2] | Potency [3]
active: Potency [1] 1.63 µM

O=c1c(CCc2ccccc2)nc2cnc(N3CCNCC3)nc2n1-c1ccccc1
inactive: Potency [4] > 11.4 µM | activity change, negative = inhibition [5] -11.6% | activity change, negative = inhibition [7] 6.64% | outcome [8] | Potency [9] > 9.22 µM | Potency [10] > 46 µM | Potency [11] | Potency [12] | Potency [13] | Potency [14] | Potency [15] | Potency [16]
active: Potency [6] 15.8 µM

CN1CCN(c2ncc3nc(-c4cn(C)c5ccccc45)c(=O)n(C[C@H]4CCCO4)c3n2)CC1
inactive: Potency [4] > 11.4 µM | activity change, negative = inhibition [5] -8.04% | activity change, negative = inhibition [7] 3.64% | outcome [8] | Potency [9] > 46 µM | Potency [10] > 46 µM | Potency [12] | Potency [17] | Potency [13] | Potency [14] | Potency [15] | Potency [16]
active: Potency [6] 6.31 µM

N#CCCn1c(=O)c(-c2ccc(Cl)cc2)nc2cnc(N3CCOCC3)nc21
inactive: Potency [4] > 11.4 µM | activity change, negative = inhibition [5] 0.155% | activity change, negative = inhibition [7] 5.23% | outcome [8] | Potency [9] > 9.22 µM | Potency [10] > 46 µM | Potency [12] | Potency [17] | activation [18] 22.6% | Potency [13] | Potency [14] | Potency [15] | Potency [16]
active: Potency [6] 15.8 µM

COc1ccccc1CNc1ncncc1-c1ccccc1Cl
active: Potency [6] 10 µM | Potency [19] 0.199 µM | Potency [21] 2 µM | Potency [22] 1.26 µM
inactive: Potency [4] > 11.4 µM | activity change, negative = inhibition [5] -2.69% | activity change, negative = inhibition [7] -21.7% | outcome [8] | Potency [10] > 46 µM | Potency [11] | Potency [12] | outcome [20] | Potency [13] | Potency [14] | Potency [15] | Potency [16]
